{
  "source": "paper PMC5540273",
  "about": "(PLoS ONE, 2017)",
  "data": [
    {"test_system": "RIOK2", "conditions": "concentration: 1 μM, replicates: in singlicate; n = 1", "units": {"%Inh": "%"}, "values": [
      {"compound": "COc1ccc(Nc2nccc(N3CCC(NC(=O)C(C)c4ccc(Cl)cc4)CC3)n2)cc1", "note": "(stereo not shown) [GSK1379812];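 further: KINOMEscan kinase panel screen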", "%Inh": 0},
      {"compound": "CC(=O)c1c(C)c2cnc(Nc3ccc(N4CCNCC4)cn3)nc2n(C2CCCC2)c1=O", "%Inh": 0},
      {"compound": "Nc1nccc(-c2c(-c3ccc(F)cc3)ncn2C2CCN(Cc3ccccc3)CC2)n1", "note": "[SB-219980]", "%Inh": 1},
      {"compound": "Fc1ccc(-c2nc3n(c2-c2ccncc2)CCS3)cc1", "note": "[GI98581]", "%Inh": 0},
      {"compound": "COc1cccc(CNC(=O)NC2CCN(c3ccnc(Nc4ccc(F)cc4)n3)C2)c1", "note": "(stereo not shown) [GSK1379723]", "%Inh": 0},
      {"compound": "c1ccc(-c2ccnc3[nH]ccc23)cc1", "note": "[SB-693578]", "%Inh": 27},
      {"compound": "Cc1ccc(NC(=O)c2ccc(Cl)cc2)cc1-c1ccc(C(=O)Nc2ccncc2)cc1", "note": "[GSK1398467]", "%Inh": 0},
      {"compound": "CNCc1ccc2nc(NC(=O)c3ccc(C(C)(C)C)cc3)cn2c1", "%Inh": 86},
      {"compound": "COc1ccc(-c2coc3ccc(-c4nnc(C)o4)cc23)cc1", "%Inh": 15},
      {"compound": "O=C(Nc1n[nH]c2nc(-c3ccco3)c(Br)cc12)C1CCN(Cc2ccccc2)C1.O=C(O)[C@H](O)[C@@H](O)C(=O)O", "note": "(stereo not shown) [SB-742034]", "%Inh": 7},
      {"compound": "Cc1c(Cn2c(C)c(C)n3c(=O)cc(N4CCOCC4)nc23)cccc1C(F)(F)F", "note": "[GSK2328680]", "%Inh": 11},
      {"compound": "COC(=O)C(NC(=O)NC1CCN(c2ccnc(Nc3ccc(F)cc3)n2)C1)c1ccccc1", "note": "(stereo not shown) [GSK1379712]", "%Inh": 0},
      {"compound": "Cc1ccc(NC(=O)Nc2ccc(Cl)cc2)cc1-c1ccc(C(=O)Nc2ccncc2)cc1", "note": "[GSK1398472]", "%Inh": 0}
    ]}
  ]
}
